Test results reported in PubChem BioAssay (Tox21).
Records with an inconclusive call do not appear. The source made the active and inactive calls. Unless noted, calls follow the shape of the dose curve; as a rule, active = well fitted curve in the direction sought with a large enough effect in the repeat runs; inconclusive = weak or mixed curves; inactive = no such curve, though single readings can be large; an effect the other way counts as inactive or inconclusive.

Legend:
[1] = qHTS assay to identify small molecule agonists of the hypoxia (HIF-1) signaling pathway - cell viability counter screen (AID 1224844; calls by dose curve; also: nearly all actives have a fitted effect of over 50% in size)
Outline: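 Same wells as the HIF-1 reporter screen; ME-180 cells carrying HRE-bla, 17 hr treatment at 37C; CellTiter-Glo luminescence read after 30 min at room temperature.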

[2] = qHTS assay to identify small molecule agonists of H2AX (AID 1224845; active = well fitted activation curve with a large enough effect in the signal ratio in the repeat runs, not every such curve was filed as active; the % refers to the signal ratio)
Outline: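 Wild-type CHO-K1 cells plated overnight, then exposed 3 hr at 37C to compounds at 15 concentrations (0.76% DMSO). Lysed, then HTRF anti-pH2AX(S139)-cryptate/anti-H2AX-d2 detection after 24 hr at room temperature; emissions 665 and 620 nm.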

[3] = qHTS assay to identify small molecule antagonists of the estrogen related receptor (ERR) signaling pathway from Tox21 library (AID 1224848); also: nearly all actives have a fitted effect of over 50% in size; also: potency is read from the fitted curve at half-maximal effect
Outline: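 Tox21 10K compounds in DMSO tested for ERR pathway antagonism in NTP's ERR cell line; 18 h, 37 C exposure; ONE-Glo luminescence.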

[4] = qHTS assay to identify small molecule agonists of the estrogen related receptor (ERR) signaling pathway from Tox21 library (AID 1224849; calls by dose curve; also: nearly all actives have a fitted effect of over 15% in size)
Outline: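 Reporter cells (ERR, NTP source) treated with Tox21 10K compounds 18 h, 37 C. Readout: ONE-Glo luminescence, 30 min RT.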

[5] = qHTS RealTime-Glo MT Cell Viability Assay in HEK293 cells - 32 hour (AID 1224868); also: nearly all actives have a fitted effect of over 50% in size; also: potency is read from the fitted curve at half-maximal effect
Outline: (§1)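 Luminescence generated by NanoLuc from substrate produced by living HEK293 cells served as the viability signal. Each value reflects the reading at its stated time point during continuous 40 h compound exposure at 37 C.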

[6] = A CellTox Green Cytotoxicity Assay to monitor cytotoxicity in HEK293 cells - 0 hour (AID 1224869); also: nearly all actives have a fitted effect of over 50% in size
Outline: (§2)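 Homogeneous no-lysis format: HEK293 cell suspension mixed with CellTox Green reagent, seeded, incubated 5 h at 37 C/5% CO2, then dosed by pintool with compound in DMSO.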

[7] = A CellTox Green Cytotoxicity Assay to monitor cytotoxicity in HEK293 cells - 40 hour (AID 1224871); also: nearly all actives have a fitted effect of over 45% in size
Outline: as §2

[8] = qHTS RealTime-Glo MT Cell Viability Assay in HEK293 cells - 16 hour (AID 1224872)
Outline: as §1

[9] = qHTS RealTime-Glo MT Cell Viability Assay in HepG2 cells - 8 hour (AID 1224873); also: nearly all actives have a fitted effect of over 55% in size
Outline: (§3)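 HepG2 cells mixed with RealTime-Glo MT reagents (NanoLuc plus cell-permeant prosubstrate) were seeded at 600 cells/well, incubated 5 h at 37 C/5% CO2, then pinned with compounds in DMSO; nonlytic luminescence tracked viability during 40 h treatment.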

[10] = qHTS RealTime-Glo MT Cell Viability Assay in HEK293 cells - 40 hour (AID 1224874); conditions: RealTime-Glo luminescence; max response: hits give low values; also: nearly all actives have a fitted effect of over 50% in size; also: potency is read from the fitted curve at half-maximal effect
Outline: (§4)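 Measured as luminescence from the same continuously cultured HEK293 wells at successive time points (0, 8, 16, 24, 32, 40 h) after compound addition. Reagent present from seeding; dosing at 5 h; incubation 37 C.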

[11] = A CellTox Green Cytotoxicity Assay to monitor cytotoxicity in HEK293 cells - 24 hour (AID 1224875); also: series mostly up to about 77 µM; nearly all actives have a fitted effect of over 45% in size
Outline: as §2

[12] = A CellTox Green Cytotoxicity Assay to monitor cytotoxicity in HepG2 cells - 16 hour (AID 1224876); also: nearly all actives have a fitted effect of over 45% in size
Outline: (§5)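 Fluorescent DNA-binding dye, 600 HepG2 cells/well, 5 h preincubation then compound in DMSO; same plates read at 0–40 h, 37 C.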

[13] = qHTS RealTime-Glo MT Cell Viability Assay in HepG2 cells - 32 hour (AID 1224877); also: nearly all actives have a fitted effect of over 55% in size
Outline: (§6)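 Tox21 10K library screened in qHTS format on HepG2 cells carrying RealTime-Glo reagents. Compounds were added after a 5 h preincubation, and the luminescent signal from continuous culture was measured repeatedly during 40 h treatment.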

[14] = A CellTox Green Cytotoxicity Assay to monitor cytotoxicity in HepG2 cells - 24 hour (AID 1224878); also: nearly all actives have a fitted effect of over 45% in size
Outline: as §5

[15] = A CellTox Green Cytotoxicity Assay to monitor cytotoxicity in HepG2 cells - 40 hour (AID 1224879); also: nearly all actives have a fitted effect of over 40% in size
Outline: as §5

[16] = qHTS RealTime-Glo MT Cell Viability Assay in HEK293 cells - 0 hour (AID 1224880)
Outline: as §4

[17] = qHTS assay to identify small molecule agonists of the hypoxia (HIF-1) signaling pathway (AID 1224846; active = well fitted activation curve with a large enough effect in the signal ratio in the repeat runs, not every such curve was filed as active; the % refers to the signal ratio)
Outline: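 In ME-180 cells bearing an HRE-bla construct, 17 h treatment with DMSO-dissolved compounds at 37C was followed by CCF4-AM loading to quantify reporter induction.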

[18] = qHTS assay to identify small molecule agonists of H2AX - cell viability counter screen (AID 1224847; calls by dose curve; also: top concentration of the series differs between compounds; nearly all actives have a fitted effect of over 30% in size)
Outline: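 Counter-screen for viability: CellTiter-Glo ATP luminescence read after 3 h compound treatment (15-point titration, 0.76% DMSO final) of CHO-K1 cells at 37C, with 30 min room-temperature reagent incubation.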

[19] = qHTS RealTime-Glo MT Cell Viability Assay in HepG2 cells - 24 hour (AID 1224867); also: nearly all actives have a fitted effect of over 50% in size
Outline: as §6

[20] = qHTS RealTime-Glo MT Cell Viability Assay in HepG2 cells - 40 hour (AID 1224870); also: nearly all actives have a fitted effect of over 50% in size
Outline: as §3
% is scaled to controls: 0 for no effect and ±100 for the full control effect.

CO/N=C(\C(=O)N[C@@H]1C(=O)N2C(C(=O)O)=C(CSc3nc(=O)c(O)nn3C)CS[C@H]12)c1csc(N)n1
inactive: Potency [1] | Potency [2] | Potency [3] | outcome [4] | Potency [5] | outcome [6] | Potency [7] | Potency [8] | outcome [9] | max response [10] 11.9% | outcome [11] | outcome [12] | Potency [13] | outcome [14] | Potency [15] | Potency [16]

C=C(C)C(=O)OCCOCCOCCOCCOC(=O)C(=C)C
inactive: Potency [1] | outcome [17] | outcome [18] | outcome [6] | Potency [7] | Potency [8] | outcome [9] | outcome [11] | outcome [12] | Potency [13] | outcome [14] | Potency [15] | Potency [16]

C[C@@H]1C[C@H]2[C@@H]3C[C@H](F)C4=CC(=O)C(Cl)=C[C@]4(C)[C@@]3(F)[C@@H](O)C[C@]2(C)[C@@]1(O)C(=O)CO
inactive: Potency [2] | outcome [18] | outcome [19] | Potency [5] | Potency [20] | Potency [7] | Potency [8] | outcome [9] | max response [10] -27.2% | outcome [11] | outcome [12] | Potency [13] | outcome [14] | Potency [15] | Potency [16]

CC(=O)c1ccc2ccccc2c1
inactive: Potency [1] | Potency [2] | outcome [19] | Potency [5] | Potency [20] | Potency [7] | Potency [8] | outcome [9] | max response [10] 8.54% | outcome [11] | Potency [13] | Potency [16]

Cc1ccc(C(=O)Nc2ccc(S(=O)(=O)O)c3cc(S(=O)(=O)O)cc(S(=O)(=O)O)c23)cc1NC(=O)c1cccc(NC(=O)Nc2cccc(C(=O)Nc3cc(C(=O)Nc4ccc(S(=O)(=O)O)c5cc(S(=O)(=O)O)cc(S(=O)(=O)O)c45)ccc3C)c2)c1
inactive: Potency [1] | Potency [2] | Potency [3] | outcome [4] | Potency [5] | Potency [20] | Potency [7] | Potency [8] | outcome [9] | max response [10] 4.78% | outcome [11] | outcome [12] | Potency [13] | outcome [14] | Potency [16]

CCN(CC#N)c1cccc(C)c1
inactive: Potency [1] | Potency [2] | outcome [19] | Potency [5] | outcome [6] | Potency [20] | Potency [7] | Potency [8] | outcome [9] | max response [10] 13% | outcome [11] | outcome [12] | Potency [13] | outcome [14] | Potency [15] | Potency [16]

CN(C)[C@@H]1C(=O)C(C(=O)NCN2CCCC2)=C(O)[C@@]2(O)C(=O)C3=C(O)c4c(O)cccc4[C@@](C)(O)C3C[C@@H]12 (some centres not stated)
inactive: Potency [1] | outcome [18] | Potency [5] | outcome [6] | Potency [20] | Potency [7] | Potency [8] | outcome [9] | max response [10] 7.86% | outcome [11] | outcome [12] | Potency [13] | outcome [14] | Potency [15] | Potency [16]

COc1cc2c(cc1OC)-c1cc3ccc(OC)c(OC)c3c[n+]1CC2
inactive: Potency [1] | outcome [19] | outcome [6] | Potency [20] | Potency [7] | outcome [9] | outcome [11] | outcome [12] | Potency [13] | outcome [14] | Potency [15] | Potency [16]
active: Potency [3] 24.6 µM | Potency [5] 49.4 µM | Potency [10] 44.1 µM

CN1[C@@H]2CC[C@H]1CC(OC(=O)C(O)c1ccccc1)C2 (some centres not stated)
inactive: Potency [1] | Potency [2] | Potency [3] | outcome [19] | Potency [5] | outcome [6] | Potency [20] | Potency [7] | Potency [8] | outcome [9] | max response [10] 3.93% | outcome [11] | outcome [12] | Potency [13] | outcome [14] | Potency [15] | Potency [16]

CCCCOCCOC(=O)COc1cc(Cl)c(Cl)cc1Cl
inactive: Potency [1] | Potency [2] | outcome [19] | Potency [5] | outcome [6] | Potency [20] | Potency [7] | Potency [8] | outcome [9] | max response [10] 4.7% | outcome [11] | outcome [12] | Potency [13] | outcome [14] | Potency [15] | Potency [16]

CC1=NN(c2cccc(S(=O)(=O)O)c2)C(=O)C1
inactive: outcome [17] | outcome [18] | Potency [3] | outcome [4] | outcome [19] | Potency [5] | outcome [6] | Potency [20] | Potency [7] | Potency [8] | outcome [9] | max response [10] 2.46% | outcome [11] | outcome [12] | Potency [13] | outcome [14] | Potency [15] | Potency [16]

CC(=O)Nc1ccc(OCC(O)CNC(C)C)cc1 (configuration not stated)
inactive: Potency [1] | Potency [2] | Potency [5] | outcome [6] | Potency [20] | Potency [7] | Potency [8] | outcome [9] | max response [10] -1.7% | outcome [11] | outcome [12] | Potency [13] | outcome [14] | Potency [15]
